Screening data: PubChem, National Center for Advancing Translational Sciences (NCATS)
POLK inh – DNA polymerase kappa (human) inhibition | Q9UBT6 | purified Pol kappa, fluorescent DNA synthesis assay, 10 min | Potency, µM (top dose mostly 107 µM), without a hit: at the top dose activity, negative = inhibition, actives largely listed as inhibitors | 400,000 tested, 0.53% active | AID 588579; also: % is scaled to controls: 0 for no effect and ±100 for the full control effect
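Readout: fluorescence, taken kinetically at 0 and 10 min. Conditions: 10 nM Pol kappa, 15 min RT compound preincubation, 50 nM substrate final. Controls: enzyme-free buffer wells.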
Pol iota inh – DNA polymerase iota (human) inhibition; Q9UNA4; Potency, µM (doses to about 115 µM), for the others: at the top dose activity, negative = inhibition, usual class: inhibitors; Pol iota fluorescent replication assay, 10 min; 390,000 tested, 1% active
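Pol iota at 10 nM preincubated 15 min with compounds at room temperature; reaction started with fluorescent substrate, 50 nM final. Fluorescence read kinetically at 0 and 10 min; buffer-only wells as negative control.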
WRN helicase inh – inhibitors of human WRN helicase | Q14191 | WRN helicase unwinding, fluorescent forked duplex, kinetic | Potency, µM (top dose mostly 114 µM), for the others: at the top dose activity change, negative = inhibition, actives largely listed as inhibitors | 360,000 tested, 0.46% active | AID 651768; also: % is scaled to controls: 0 for no effect and ±100 for the full control effect; nearly all actives have a fitted effect of over 55% in size
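Kinetic red-fluorescence monitoring (525/598 nm) tracks WRN helicase activity after 100 nM fluorophore-quencher forked duplex and 2 mM ATP are added to 20 nM enzyme pretreated 15 min at room temperature with compound.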
Pol beta inh – blocks human DNA polymerase beta activity | P06746 | Pol beta primer extension/strand displacement, fluorescence kinetic | Potency, µM (top dose mostly 114 µM), without a hit: at the top dose activity change, negative = inhibition, most hits filed as inhibitors | 340,000 tested, 1.3% active | AID 485314; also: % is scaled to controls: 0 for no effect and ±100 for the full control effect
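Preincubation: enzyme (10 nM) with compound, 15 min, RT. Reaction: substrate added to 50 nM final. Reads: 0 and 10 min. Analysis: normalized, Hill fit.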
FEN1 inhibitor – blocks human flap endonuclease 1 | P39748 | Recombinant FEN1 flap cleavage, fluorescence, 15 min | Potency, µM (titrated, usually from 114 µM), for the others: top-dose activity change, negative = inhibition, actives largely listed as inhibitors | 390,000 tested, 0.35% active; also: % is scaled to controls: 0 for no effect and ±100 for the full control effect; nearly all actives have a fitted effect of over 65% in size
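Compounds are tested as a concentration series against 10 nM FEN1; after a 15 min room-temperature preincubation, 50 nM substrate starts cleavage, with plate reads at 0 and 15 min. Normalized responses are fitted by a Hill equation.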
POLH inh – DNA polymerase eta (human) inhibition; Potency, µM (titrated, usually from 114 µM), without a hit: at the highest dose activity change, negative = inhibition, actives largely listed as inhibitors; recombinant Pol eta, fluorescent DNA replication assay; AID 588591; Q9Y253; 390,000 tested, 1.2% active; also: % is scaled to controls: 0 for no effect and ±100 for the full control effect
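Fluorescent replication assay: 50 nM final substrate added after a 15 min room-temperature compound preincubation with 10 nM enzyme. Signal taken at 0 min and again at 10 min.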
* hit, by the source's call; ? = inconclusive; · = no result given; ! = a repeat was not active; [ ] = remark or other dose. The list is not random: actives were taken first. Their share in the collection is about 2.4%. Calls follow the shape of the dose curve; as a rule, active = well fitted curve in the direction sought with a large enough effect; inconclusive = small, poorly fitted or top-dose-only effect, or another doubt; inactive = no such curve, though single readings can be large; an effect the other way counts as inactive or inconclusive. Potency is read from the fitted curve at half-maximal effect.

SMILES | POLK inh | Pol iota inh | WRN helicase inh | Pol beta inh | FEN1 inhibitor | POLH inh
O=C(COC(=O)c1cc(-c2cccc3ccccc23)nc2ccccc12)NC1CCS(=O)(=O)C1 (configuration not stated) | -11% | ? | 79µM* | 50µM* | ? | -25%
O=c1[nH]c2c(-c3nc(-c4ccc(F)cc4)cs3)c(O)cn2c2ccc(Br)cc12 | -44% | ? | · | · | -15% | ·
Cn1cnc([N+](=O)[O-])c1S(=O)(=O)Oc1ccc(Cl)cc1 | 3% | ? | 35µM* | · | -11% | 2%
O=C(O)C1=C[C@@H](c2ccccc2)C[C@@H](OCc2ccc(CO)cc2)O1 | -8% | -3% | -2% | -4% | 17% | -5%
COc1cc(CCC(=O)OCC(=O)Nc2ncc(Cl)cc2Cl)cc(OC)c1OC | -26% | ? | -13%[57.1 µM] | 79µM* | 7% | 11µM*
Cc1cc(C)n(-c2ncc3c(n2)N(CCO)CCOC3=O)n1 | -4% | -8% | -7% | 11% | -5% | -1%
CS(=O)(=O)N1CCN(/[N+]([O-])=N/Oc2ccc([N+](=O)[O-])cc2[N+](=O)[O-])CC1 | 11% | ? | · | · | 4% | ·
CCCCNC(=O)CCC(=O)NNc1nc2ccccc2c2nc(C)nn12 | -2% | 13% | -23% | 47% | 11% | -6%
COc1cccc(/C(O)=C/c2nc3ccc(C(=O)NCCc4cccc(C)c4)cc3[nH]c2=O)c1 | -9% | 14% | 71µM* | -2% | -1% | -18%
O=C(Cn1c(=O)n(Cc2ccco2)c(=O)c2c3c(sc21)CCCCC3)Nc1ccccc1 | ? | 13µM* | ? | 32µM* | ? | 50µM*
Cc1[nH]c2ccccc2c1/C=N/NC(=O)c1cccc(Br)c1 | -8% | 42% | -14% | ? | -9% | ?
CN(Cc1ccco1)c1cc(-c2ccoc2)ncn1 | 25µM* | · | · | · | · | ·
Cc1nn(C)c(C)c1S(=O)(=O)N(CC(=O)N1CCN(c2ccccc2)CC1)c1ccc(C(C)C)cc1 | -8% | -12% | · | 30% | 1% | -2%
CCOC(=O)c1sc(Nc2nc3cc4c(cc3s2)OCO4)cc1C | -5% | 11% | -15% | 35µM* | -9% | ?
COc1cc(/C=C2\SC(=S)N(NC(=O)c3cccnc3)C2=O)ccc1O | ? | 16µM* | 50µM* | ? | -32% | ?
CNc1nc(-c2ccccc2)[n+](-c2ccc(C)cc2)s1 | -5% | 115% | 50µM* | 25%[57.1 µM] | 3% | -22%
CC(=O)Nc1ccc(NC(=O)C(C)OC(=O)/C(C#N)=C/c2ccc(N(C)C)cc2)cc1 (configuration not stated) | -4% | ? | ? | · | ? | ?
CCOC(=O)C1=C(c2ccccc2)N=c2s/c(=C\c3ccco3)c(=O)n2C1c1cccs1 (configuration not stated) | ? | 20µM* | ? | 10µM* | -17% | 79µM*
Cc1cccc(N2CC(C(=O)Nc3nnc(SCc4ccccn4)s3)CC2=O)c1 (configuration not stated) | ? | ? | -27% | ? | 7% | 40µM*
C=CCN1C=C2C(=O)C(C)(OC(=O)CCC(=O)OC)C(=O)C=C2C=C1C1CC1 (configuration not stated) | -5% | 85% | -2% | -15% | 5% | -4%
CCOc1cc(N2CCOCC2)c(OCC)cc1NS(=O)(=O)c1cc(NC(C)=O)ccc1OC | ? | 25µM* | -4%[11.6 µM] | ? | -14% | ?
O=C(NCC(c1ccco1)N1CCCC1)c1ccc(S(=O)(=O)Nc2ccccc2Cl)cc1 (configuration not stated) | 79µM* | ? | -10% | · | 10% | ?
COc1cc(/C=C2\C(=N)N3N=C(S(C)(=O)=O)SC3=NC2=O)ccc1OCCOc1ccccc1C | -17% | 49% | 50µM* | 50µM* | -20% | 50µM*
O=C(Nc1ccc([N+](=O)[O-])cc1)Nc1cnccn1 | -7% | 11% | -3% | 40µM* | -18% | -9%
CCc1nnc(NS(=O)(=O)c2ccc(NC(=O)c3ccccc3C)cc2)s1 | -12% | -24% | 2% | -1% | 14% | -5%
SMILES | POLK inh | Pol iota inh | WRN helicase inh | Pol beta inh | FEN1 inhibitor | POLH inh
O=C(Nc1ncc(Cc2ccccc2)s1)C1CCN(C(=O)c2ccco2)CC1 | 2% | -14% | · | · | -16% | ·
COc1cc(C(=O)Nc2cc(-c3ccccc3)[nH]n2)cc(OC)c1OC | -2% | -2% | 4% | -14% | 5% | -15%
CCCCN1C(=O)C(=O)N(CC(=O)Nc2sc(CC)cc2C(=O)OCC)C1=O | -6% | 79µM* | -13%[11.6 µM] | · | -7% | 1%
CCNC(=O)c1c(NC(=O)c2nc(S(=O)(=O)CC)ncc2Cl)sc2c1CCCC2 | -2% | ? | · | -3% | 2% | -12%
C[N+](C)(CCCCCI)c1ccc(/C=C/c2nc3ccccc3s2)cc1 | 45µM* | 79µM* | · | · | ? | ·
CCC1=Nc2cc(C(=O)NC3CCCC3)ccc2Sc2ccc(Br)cc21 | 0% | 7% | · | -9% | -11% | -13%
CCOc1ccc(CN2CCN(c3ncnc4scc(-c5ccccc5)c34)CC2)cc1 | 1% | 121% | 9% | 7% | -5% | -18%
Cc1ccc(/C=C/C2=Cc3c(sc(NC(=O)CSc4n[nH]c(N)n4)c3C#N)C(C)(C)C2)o1 | · | · | · | 40µM* | · | ·
CCCCNC(=O)[C@@H]1CC=C[C@@H]2CCN(CCCC)C(=O)[C@@H]21 | -22% | 4% | · | · | -4% | ·
COC(=O)CCC(=O)OC1(C)C(=O)C=C2C=C(C3CC3)N(Cc3ccc(OC)cc3)C=C2C1=O (configuration not stated) | -15% | 18µM* | -6% | 2% | -10% | 10%
Cc1ccc(C(=O)Nc2ccc(S(=O)(=O)O)c3cc(S(=O)(=O)O)cc(S(=O)(=O)O)c23)cc1NC(=O)c1cccc(NC(=O)Nc2cccc(C(=O)Nc3cc(C(=O)Nc4ccc(S(=O)(=O)O)c5cc(S(=O)(=O)O)cc(S(=O)(=O)O)c45)ccc3C)c2)c1 | 0.032µM*! | 1.4µM* | · | 0.89µM* | 1.3µM* | 0.22µM*
CCc1cccc2c(C(O)c3c[nH]c4ccccc34)c[nH]c12 (configuration not stated) | -11% | 28% | · | · | -22% | ·
O=C(CCl)N(c1ccccc1)c1c[nH]c2ccccc12 | -11% | 19% | -2%[11.6 µM] | -15% | -2% | 14µM*
NC(=NCc1ccc2c(c1)OCO2)NC(=O)c1ccccc1 | -3% | -2% | ? | 22% | -13% | 79µM*
O=C(O)c1ccc(/C=C2\SC(=S)N(Nc3ccccc3)C2=O)cc1 | ? | ? | 1%[11.6 µM] | -23% | -5% | -2%
CNc1ccc(/C=C2\C=Cc3ccccc32)cc1I | -10% | -7% | · | · | -4% | ·
O=C(O)c1cc2cccc([N+](=O)[O-])c2[nH]1 | 45µM*! | 71µM*! | · | · | ? | ·
CCC(=O)Nc1ccc2nc(SCCOc3ccc(C)cc3OC)sc2c1 | -5% | -9% | · | -21% | -5% | -12%
